Measurements as given in PubChem BioAssay.
Records with an inconclusive call do not appear. The source made the active and inactive calls.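 How the source made its calls, unless noted: active means compounds killing one labelled cell type while sparing the other, by normalised counts and ratio limits, not self-fluorescent; inactive means the rest.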

Columns and labels:
[1] = blockers of polyQ-driven CASP3 activation – cell-based (AID 1583); settings: polyglutamine-induced caspase-3 activation, cell assay; stronger effect = higher value;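 tested at 10 µM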
[2] = yeast 75Q aggregation reduction – 75Q-TubU reporter (AID 1593); settings: Yeast 75Q polyglutamine aggregation reporter
[3] = P. berghei load reduction in hepatocytes – cell-based, HepG2, luciferase luminescence, HepG2 viability, primary screen (AID 624349; in the data active means parasite load remaining mostly below about 12%, no sharp cut-off; inactive means mostly above about 10%;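 further: 100% = mean of DMSO negative control wells on the same plate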); settings: P. berghei liver stage in HepG2, luciferase luminescence, concentration not given here; parasite load remaining: stronger effect = lower value; viability: measured here: HepG2 viability without parasites
[4] = EMT-state selective cytotoxicity in co-culture – imaging, PC-3E GFP, TEM4-18 mCherry, primary screen (AID 1345086); settings: PC-3E GFP / TEM4-18 mCherry co-culture, imaging cell counts, at 1 µM; for red/green cell ratio (normalised): actives lie on both sides, counts scaled to control wells, 1 = unselective;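 on all read-outs here: cells exposed to compound for 72 h before imaging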;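 on red/green cell ratio (normalised): normalised mesenchymal count divided by normalised epithelial count so high means epithelial killing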
[5] = test system: Aerobactin synthetase IucA (Klebsiella pneumoniae); experiment: inhibition of K. pneumoniae IucA enzyme – biochemical, Tocris library, absorbance (AID 1345561; call rule not given here;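 further: 100% = enzyme without compound and 0% = no enzyme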); settings: purified IucA enzyme assay, absorbance (OD) read-out; stronger effect = lower value;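 tested at 8 µM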
[6] = viability loss in pontine glioma line – cell-based, SU-DIPG-XVII, MIPE5.0, CellTiter-Glo, qHTS, dose response (AID 1347060; cut-off not given, nearly all actives have AC50 up to about 26 µM); settings: CellTiter-Glo ATP luminescence
[7] = viability loss in pontine glioma line – cell-based, SU-DIPG-XIII, MIPE4.0, CellTiter-Glo, qHTS, dose response (AID 1347061; cut-off not given, nearly all actives have AC50 up to about 37 µM;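 further: cells exposed to compound for 48 hours before readout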); settings: CellTiter-Glo ATP luminescence
[8] = viability loss in pontine glioma line – cell-based, JHH-DIPG-1, MIPE4.0, CellTiter-Glo, qHTS, dose response (AID 1347062; cut-off not given, nearly all actives have AC50 up to about 27 µM); settings: JHH-DIPG-1 viability, CellTiter-Glo ATP luminescence
[9] = viability loss in pontine glioma line – cell-based, SU-DIPG-IV, MIPE4.0, CellTiter-Glo, qHTS, dose response (AID 1347063; cut-off not given, nearly all actives have AC50 up to about 30 µM;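 further: compound exposure lasted 48 hours before the viability readout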); settings: CellTiter-Glo ATP luminescence
[10] = viability loss in pontine glioma line – cell-based, SU-DIPG-XIII, MIPE5.0, CellTiter-Glo, qHTS, dose response (AID 1347064; cut-off not given, nearly all actives have AC50 up to about 23 µM); settings: CellTiter-Glo ATP luminescence
[11] = viability loss in pontine glioma line – cell-based, SU-DIPG-XXV, MIPE5.0, CellTiter-Glo, qHTS, dose response (AID 1347065; cut-off not given, nearly all actives have AC50 up to about 26 µM;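 further: cells exposed to compound for 48 hours before ATP readout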); settings: CellTiter-Glo ATP luminescence
[12] = growth inhibition of DIPG cells – cell-based, MIPE4.0 library, CellTiter-Glo luminescence, qHTS (AID 1347066; cut-off not given, nearly all actives have AC50 up to about 30 µM;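 further: cells exposed to compound for 48 hours before readout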); settings: SU-DIPG-VI viability, CellTiter-Glo ATP luminescence
[13] = JHH-DIPG-1 glioma cell viability, MIPE5.0 library, CellTiter-Glo luminescence, qHTS (AID 1347067; cut-off not given, nearly all actives have AC50 up to about 26 µM;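 further: cells exposed to compound for 48 hours before readout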); settings: JHH-DIPG-1 glioma viability, CellTiter-Glo ATP luminescence
[14] = growth inhibition of DIPG cells – cell-based, MIPE5.0 library, qHTS (AID 1347068; cut-off not given, nearly all actives have IC50 up to about 30 µM); settings: SU-DIPG-XXV viability
[15] = viability loss with induced miR-34 in A549 – imaging, A549 dox-inducible miR-34, nuclei and caspase counts, primary screen (AID 1347080;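 active means compounds whose cell count with miR-34 switched on is under 0.7 times the count with it off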); settings: A549 miR-34 inducible, Hoechst nuclei count, 48 h
[16] = galactose survival enhancers in mitochondrial complex I cybrids – cell-based, galactose medium, ATP luminescence, primary screen (AID 1645843;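 active means z-score of at least 1.8 in each of two replicates, scored against plate mean and spread of sample wells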;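 further: positive z means more ATP and so rescue of galactose-driven cybrid death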); settings: complex I mutant cybrid cells, 72 h, stronger effect = higher value
[17] = measured here: epithelial PC-3E GFP cell survival
[18] = measured here: mesenchymal TEM4-18 mCherry cell survival

Structure (SMILES): CC(=O)O[C@@H]1CC2C(C)(C)C(=O)C=C[C@]2(C)C2CC[C@@]3(C)[C@H](c4ccoc4)OC(=O)[C@H]4O[C@]43[C@@]21C (stereo partly specified)
- inhibition [1]: -6.23%
- score [2]: 0.97
- parasite load remaining [3]: 2.66% (inactive)
- viability [3]: 98.4%
- red/green cell ratio (normalised) [4]: 1.12 (inactive)
- normalised cell number [4, 17]: 0.89
- normalised cell number [4, 18]: 0.99

Structure (SMILES): NC(COCc1ccccc1)C(=O)O (stereo unspecified)
- inhibition [1]: 2.09%
- score [2]: 1.43
- red/green cell ratio (normalised) [4]: 0.87 (inactive)
- normalised cell number [4, 17]: 1.19
- normalised cell number [4, 18]: 1.04

Structure (SMILES): NC[C@@H]1O[C@H](O[C@@H]2[C@@H](CO)OC(O[C@@H]3[C@@H](O)[C@H](N)C[C@H](N)[C@H]3O[C@H]3O[C@H](CO)[C@@H](O)[C@H](O)[C@H]3N)[C@@H]2O)[C@H](N)[C@@H](O)[C@@H]1O (stereo partly specified)
- parasite load remaining [3]: 141% (inactive)
- viability [3]: 87.6%
- red/green cell ratio (normalised) [4]: 1.21 (inactive)
- normalised cell number [4, 17]: 0.93
- normalised cell number [4, 18]: 1.13

Structure (SMILES): CC(=O)N[C@@H]1[C@@H](C(O)[C@H](O)CO)O[C@](O)(C(=O)O)C[C@@H]1O (stereo partly specified)
- inhibition [1]: 7.5%
- score [2]: 1.07
- red/green cell ratio (normalised) [4]: 0.94 (inactive)
- normalised cell number [4, 17]: 1.19
- normalised cell number [4, 18]: 1.12

Structure (SMILES): CCCC(=O)Nc1ncnc2c1ncn2C1O[C@@H]2COP(=O)(O)O[C@H]2[C@H]1OC(=O)CCC (stereo partly specified)
- inhibition [1]: -71.1%
- score [2]: 1.26
- parasite load remaining [3]: 129% (inactive)
- viability [3]: 95%
- red/green cell ratio (normalised) [4]: 0.94 (inactive)
- normalised cell number [4, 17]: 0.93
- normalised cell number [4, 18]: 0.88

Structure (SMILES): COC(=O)C(N)CS (stereo unspecified)
- inhibition [1]: -5.77%
- score [2]: 1.37
- parasite load remaining [3]: 102% (inactive)
- viability [3]: 69.9%
- red/green cell ratio (normalised) [4]: 0.97 (inactive)
- normalised cell number [4, 17]: 1.14
- normalised cell number [4, 18]: 1.11

Structure (SMILES): Nc1ccn(C2O[C@H](CO)[C@@H](O)[C@H]2O)c(=O)n1 (stereo partly specified)
- inhibition [1]: 22%
- score [2]: 1.09
- red/green cell ratio (normalised) [4]: 1.13 (inactive)
- normalised cell number [4, 17]: 1.06
- normalised cell number [4, 18]: 1.19

Structure (SMILES): CCN(c1ccccc1)c1cc(NC)[n+](C)c(C)n1
- remaining activity [5]: 84.7% (inactive)
- outcome [6]: inactive
- outcome [7]: inactive
- outcome [8]: inactive
- outcome [9]: inactive
- outcome [10]: inactive
- outcome [11]: inactive
- outcome [12]: inactive
- outcome [13]: inactive
- outcome [14]: inactive
- fold change ([15]; stronger effect = lower value, cell number ratio, induced over uninduced): 1.03 (inactive)
- fold change ([15]; measured here: relative caspase fold change +Dox/-Dox): 0.719
- cell count ([15]; measured here: total cells with miR-34 induction, stronger effect = lower value): 7990
- cell count ([15]; measured here: total cells without miR-34 induction): 7790
- z-score [16]: 0.245 (inactive)

Structure (SMILES): C[C@@H]1O[C@@H](OC[C@H]2OC(Oc3c(-c4ccc(OCCO)c(OCCO)c4)oc4cc(OCCO)cc(O)c4c3=O)[C@H](O)[C@@H](O)[C@@H]2O)[C@H](O)[C@H](O)[C@H]1O (stereo partly specified)
- parasite load remaining [3]: 141% (inactive)
- viability [3]: 89.1%
- red/green cell ratio (normalised) [4]: 0.94 (inactive)
- normalised cell number [4, 17]: 1.03
- normalised cell number [4, 18]: 0.96

Structure (SMILES): CC(C)Oc1ccc2c(=O)cc(-c3ccccc3)oc2c1
- inhibition [1]: 19.6%
- score [2]: 0.68
- red/green cell ratio (normalised) [4]: 0.86 (inactive)
- normalised cell number [4, 17]: 1.15
- normalised cell number [4, 18]: 0.99

Structure (SMILES): COc1ccc([C@@H]2CC(=O)c3c(O)cc(O[C@@H]4O[C@H](CO[C@H]5O[C@@H](C)[C@H](O)[C@@H](O)[C@H]5O)[C@@H](O)[C@H](O)[C@H]4O)cc3O2)cc1O
- inhibition [1]: 12.3%
- score [2]: 1.13
- red/green cell ratio (normalised) [4]: 0.82 (inactive)
- normalised cell number [4, 17]: 0.99
- normalised cell number [4, 18]: 0.81
